Assay outcomes deposited in PubChem by National Center for Advancing Translational Sciences (NCATS).
mIDH1 inhibitor = qHTS for Inhibitors of mutant isocitrate dehydrogenase 1 (IDH1): qHTS; Isocitrate dehydrogenase [NADP] cytoplasmic (Homo sapiens), O75874; IDH1-R132H enzyme, NADPH consumption, diaphorase/resazurin fluorescence; Potency, µM (series often up to 76.6 µM), for inactives: top-dose activity change, negative = inhibition, most hits filed as inhibitors; 390,000 tested, 0.093% active; further: potency means the concentration at half of the fitted maximal effect; on the % scale 0 is the no-effect control and ±100 the full control effect; nearly all actives have a fitted effect of over 65% in size
Target sequence (O75874 whole entry R132H, stated change not applied): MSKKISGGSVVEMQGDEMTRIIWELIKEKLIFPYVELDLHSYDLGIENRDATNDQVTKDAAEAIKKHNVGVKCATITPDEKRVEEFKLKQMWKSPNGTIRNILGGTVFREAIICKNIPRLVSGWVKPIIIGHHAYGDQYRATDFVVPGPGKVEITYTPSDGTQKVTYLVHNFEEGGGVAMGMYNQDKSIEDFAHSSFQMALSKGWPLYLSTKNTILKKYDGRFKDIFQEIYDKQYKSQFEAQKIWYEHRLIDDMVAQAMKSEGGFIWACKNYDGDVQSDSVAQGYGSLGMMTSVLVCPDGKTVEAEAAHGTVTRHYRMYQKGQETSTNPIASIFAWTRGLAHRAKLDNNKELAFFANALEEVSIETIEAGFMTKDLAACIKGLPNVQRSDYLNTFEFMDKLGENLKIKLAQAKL
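IDH1-R132H (0.5 ug/mL) preincubated 30 min with compound, then NADPH (0.016 mM) and alpha-KG (2 mM) added; 80 min at RT, pH 7.5. Remaining NADPH coupled via diaphorase/resazurin to fluorescence (540/590 nm); concentration-response curves normalized to no-enzyme control.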
Nrf2 ARE act = qHTS of Nrf2 Activators | Potency, µM (titrated, usually from 46.1 µM), inactives show at the top dose activation, most hits filed as activators | AID 624171, 2012 | AREc32 ARE-luciferase reporter (MCF7-derived line), luminescence, 24 h | 410,000 tested, 0.31% active; further: potency means the concentration at half of the fitted maximal effect; % of control where 0% means no effect; nearly all actives have a fitted effect of over 65% in size
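Luminescent ARE reporter assay in AREc32_Fluc cells: overnight plating at 37 deg C, 24 hr compound incubation, Steady-Glo added, 30 min RT before reading.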
Giardia kill = Small Molecules that selectively kill Giardia lamblia: qHTS; 340,000 tested, 0.15% active; activity change, % at 7.66 µM, hits read low; Giardia lamblia trophozoite viability; in the data active means activity change below about -80%; inconclusive means between about -30% and that limit;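 further: parasites exposed to compound for two days anaerobically before the ATP read; on the % scale 0 is the no-effect control and ±100 the full control effect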
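Media and compound were dispensed first, then trophozoites at 100 cells/well; plates sat 48 hrs at 37 deg C without oxygen before ATP luminescence reagent was added and read after 15-30 min at room temperature.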
Nrf2 inh = Nrf2 qHTS screen for inhibitors; A549 ARE-Fluc reporter, luciferase luminescence, 18-24 h; Potency, µM (titrated, usually from 46 µM), inactives show top-dose activity change, negative = inhibition, hits mostly inhibitors; 360,000 tested, 2.1% active; further: potency means the concentration at half of the fitted maximal effect; on the % scale 0 is the no-effect control and ±100 the full control effect; nearly all actives have a fitted effect of over 60% in size
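In this cell-based qHTS, ARE-driven firefly luciferase in A549 cells reports Nrf2 activity; the luminescent signal after BugLite lysis is the measured value, with a prior CellTiter-Fluor read for cell health.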
A549 viability = Nrf2 qHTS screen for inhibitors: counterscreen for cytotoxicity. A549 ARE-Fluc cells, CellTiter-Fluor viability, 18-24 h. Potency, µM (series often up to 46 µM), inactives show at the highest dose activity change, negative = cytotoxicity, most hits filed as inhibitors. 390,000 tested, 0.16% active. AID 504648, 2011; further: potency means the concentration at half of the fitted maximal effect; on the % scale 0 is the no-effect control and ±100 the full control effect
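Cytotoxicity counterscreen: CellTiter-Fluor fluorescence was measured in A549 ARE_Fluc cells after 18-24 h of compound exposure in a concentration series. The subsequent BugLite luminescent read reports ARE-luciferase activity.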
Apoferritin bind = qHTS Assay for Identification of Novel General Anesthetics; Ferritin light chain (Equus caballus), P02791; Potency, µM (doses to about 77.5 µM), without a hit: at the highest dose activity change, negative = displacement, usual class: inhibitors; 350,000 tested, 0.074% active; apoferritin/1-aminoanthracene competitive binding, fluorescence; further: potency means the concentration at half of the fitted maximal effect; on the % scale 0 is the no-effect control and ±100 the full control effect; nearly all actives have a fitted effect of over 20% in size
Target sequence (P02791 2-175 limits assumed): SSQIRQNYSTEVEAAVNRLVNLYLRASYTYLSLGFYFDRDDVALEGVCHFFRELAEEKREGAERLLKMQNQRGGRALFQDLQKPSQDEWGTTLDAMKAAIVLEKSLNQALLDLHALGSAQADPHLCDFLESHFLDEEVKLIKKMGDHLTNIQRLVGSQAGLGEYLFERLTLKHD
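Concentration-response curves derived by four-parameter Hill fitting of normalized fluorescence, where compounds displaced 1-AMA from 10 uM horse apoferritin following a brief 10 min room-temperature incubation; propofol titration acted as positive control.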
IDH1 autofl = qHTS for Inhibitors of mutant isocitrate dehydrogenase 1 (IDH1): Cherrypicks Autofluorescence Interference | Resorufin detection reagent fluorescence interference, cell-free | shares compounds with mIDH1 inhibitor | inhibition of signal, % at 51.2 µM | 750 tested, under 10 active;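 further: 0% = wells with normal resorufin and full inhibition = wells lacking resorufin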
WT IDH1 inh = qHTS for Inhibitors of mutant isocitrate dehydrogenase 1 (IDH1): Cherrypicks in WT IDH1; shares compounds with mIDH1 inhibitor; WT IDH1 enzyme, NADPH diaphorase/resazurin fluorescence; Potency, µM (top dose mostly 115 µM), inactives show at the top dose activity change, negative = inhibition, actives largely listed as inhibitors; 750 tested, 9% active; AID 623995, 2012;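 further: potency means the concentration at half of the fitted maximal effect; 0% = full WT IDH1 enzyme control and full inhibition = no enzyme wells; nearly all actives have a fitted effect of over 55% in size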
Target sequence (O75874 whole entry, looked up): as the sequence (O75874 whole entry R132H, stated change not applied) above, with H132R counted along it
IDH1 R132H conf = qHTS for Inhibitors of mutant isocitrate dehydrogenase 1 (IDH1): Confirmation of Cherrypicks. AID 624002, 2012. 750 tested, 83% active. IDH1 R132H enzyme, NADPH diaphorase/resazurin fluorescence. shares compounds with mIDH1 inhibitor. Potency, µM (doses to about 76.6 µM), for inactives: at the highest dose activity change, negative = inhibition, hits mostly inhibitors; further: potency means the concentration at half of the fitted maximal effect; nearly all actives have a fitted effect of over 50% in size
An asterisk follows results filed as active; i = inactive; u = inconclusive; x = no result given; [ ] = remark or other dose. A selection: hits, their analogues and other compounds. The true share with any hit is near 2.3%. Unless noted, the call rests on the fitted dose curve; in most records, active means well fitted curve in the direction sought with a large enough effect; inconclusive means small, poorly fitted or top-dose-only effect, or another doubt; inactive means no such curve, though single readings can be large; an effect the other way counts as inactive or inconclusive.

SMILES	mIDH1 inhibitor	Nrf2 ARE act	Giardia kill	Nrf2 inh	A549 viability	Apoferritin bind	IDH1 autofl	WT IDH1 inh	IDH1 R132H conf
Cc1cc(C)c(O)c(-c2n[nH]c3c2C(c2cccc(O)c2)N(Cc2ccco2)C3=O)c1 (stereo unspecified)	16.5µM*	-0.5%	2.4	-2.9%	0.9%	-5.3%	-7.8	50.1µM*	22.4µM*
Cc1ccc(-c2nn3c(-c4ccccc4C)nnc3c3ccccc23)cc1	39.8µM*	7.0%	x	u	-12.8%	u	1.0	-1.8%	22.4µM*
NC(N)=NCCC[C@H](NC(=O)[C@@H](N)Cc1ccc(O)cc1)C(=O)O	x	x	x	x	x	4.2%	x	x	x
Cc1cccc(C(=O)Nc2cccc(OCc3cc(=O)n4ccccc4n3)c2)c1	-1.0%	-1.6%	x	x	2.6%	-2.5%	x	x	x
Cn1c2ccccc2c(=O)c2c(=O)n(C3CCCCC3)c(-c3ccco3)nc21	26.1µM*	4.0%	-5.2	-4.5%	2.2%	-9.6%	-11.0	23.9%	22.4µM*
COc1ccc(C(C(=O)NC2CCCCC2)N(C(=O)c2snc(C(N)=O)c2N)c2ccc(OC)cc2OC)cc1 (stereo unspecified)	-26.6%	3.1%	-10.4	-4.1%	2.2%	-12.8%	x	x	x
Cc1ccc(C(C(=O)NC2CCCCC2)N(Cc2ccco2)C(=O)Cn2cnc3ccccc32)cc1 (stereo unspecified)	29.3µM*	1.9%	2.3	-9.2%	-1.8%	-13.3%	-5.4	-1.5%	12.6µM*
Cc1ccccc1Nc1c(-c2ccc(Cl)s2)nc2ccccn12	x	x	2.8	2.0%	4.3%	x	x	x	x
Cc1cccc(-n2nnnc2S(C)(=O)=O)c1	3.0%	-4.4%	x	x	u	41.6%	x	x	x
Cc1ccc(N2C(=O)c3n[nH]c(C)c3C2c2ccc(Cl)cc2)cc1 (stereo unspecified)	u	6.7%	x	u	-2.9%	-13.8%	-2.8	-2.8%	44.7µM*
CC(C)(C)S(=O)N1Cc2cc(CO)ccc2[C@H]1CCO (stereo partly specified)	1.1%	2.3%	x	x	x	x	x	x	x
CCOc1ccc(C2c3c(-c4ccccc4O)n[nH]c3C(=O)N2Cc2cccnc2)cc1OC (stereo unspecified)	u	5.7%	x	5.2%	-3.8%	-3.9%	0.5	-11.9%	31.6µM*
CC(C)=CCc1c2c(c3occ(-c4ccc(O)cc4)c(=O)c3c1O)C=CC(C)(C)O2	-3.9%	-2.9%	3.4	u	u	u	x	x	x
Nc1ccc(-c2nc3ccccc3s2)cn1	-8.4%	13.0%	-10.4	u	-6.3%	-0.3%	x	x	x
NNC(=O)c1ccc(CSc2nc3ccccc3s2)cc1	1.6%	11.2%	-14.6	10.1%	8.5%	-13.6%	x	x	x
CSc1ccc(OC2(C)CCN(Cc3ccc(C(C)C)cc3)C2)cc1 (stereo unspecified)	x	-0.5%	x	x	x	x	x	x	x
CCOc1ccc(NC(=O)CSC2=Nc3ccccc3C3=NC(CCC(=O)NCc4cccs4)C(=O)N23)cc1 (stereo unspecified)	4.9%	-0.5%	x	x	0.5%	u	x	x	x
O=C1NC[C@H](Cc2ccccc2)N(C[C@H]2CCCN2C[C@H](Cc2ccccc2)N2C[C@H](Cc3ccc(O)cc3)N(CC3CCCCCC3)C(=O)C2=O)C1=O	u	0.1%	28.9	-17.3%	-16.3%	x	1.4	-4.7%	10µM*
CSc1ccc(-c2nc3cccc(C)n3c2Nc2ccc(Cl)cc2)cc1	-10.5%	0.4%	x	-0.4%	-7.1%	57.0%	x	x	x
COc1ccc(S(=O)(=O)NCc2cccnc2)cc1	5.5%	-0.4%	-7.2	-15.0%	-1.2%	-9.0%	x	x	x
CCC1C2CN(C(C)=O)CC=C2C(C#N)=C(N)C1(C#N)C#N (stereo unspecified)	u	2.5%	-1.9	0.5%	10.6%	2.8%	-7.7	37.5%	44.7µM*
Cc1cc(NC(=O)CCC(=O)N(c2ccccc2)C(C(=O)NC2CCCC2)c2ccccc2F)no1 (stereo unspecified)	u	2.2%	6.5	4.9%	-4.6%	3.7%	-1.1	5.1%	22.4µM*
CCOc1ccccc1N(C(=O)c1snc(C(N)=O)c1N)C(C(=O)NCc1ccccc1)c1ccc(O)cc1 (stereo unspecified)	u	5.5%	-13.0	u	-17.9%	-2.2%	-0.7	9.9%	12.6µM*
O=C(CCCC(=O)N(c1ccc2c(c1)OCCO2)C(C(=O)NC1CCCCC1)c1ccc(Cl)cc1)Nc1ccccn1 (stereo unspecified)	u	0.3%	-1.2	u	-9.4%	3.4%	-6.9	0.4%	12.6µM*
COc1cccc(C2c3c(ncn(-c4ccc(Br)cc4)c3=N)Oc3ccc4ccccc4c32)c1 (stereo unspecified)	x	x	x	-13.3%	-16.3%	x	x	x	x
Cc1ccccc1NCC(=O)c1ccc(Br)cc1	u	1.9%	-7.6	-22.4%	-15.7%	-7.2%	1.9	103.0%	44.7µM*
CC(C)(C)NC(=O)CSc1nc2ccc(Nc3nc(N4CCOCC4)nc(N4CCOCC4)n3)cc2s1	u	-1.2%	9.1	u	0.2%	-13.6%	-1.5	-5.3%	20µM*
COc1ccccc1N1CCN(C(=O)c2sc3ncnc(N4CCN(c5ccccn5)CC4)c3c2C)CC1	1.3%	-1.0%	-5.2	u	-7.9%	4.7%	x	x	x
CCCNS(=O)(=O)c1ccc(N2CCCC2=O)c([N+](=O)[O-])c1	3.2%	-0.2%	-19.2	26.7%	-4.2%	-3.5%	x	x	x
